# Reference: the supplement of paper PMC12819154, “High-throughput peptide-centric local stability assay extends protein–ligand identification to membrane proteins, tissues and bacteria” (Nature Structural & Molecular Biology, 2025)
# Compound: CN[C@@H]1C[C@H]2O[C@@](C)([C@@H]1OC)n1c3ccccc3c3c4c(c5c6ccccc6n2c5c31)C(=O)NC4 [staurosporine]
# Experiment: log2 fold change of tryptic peptide abundance, ligand vs vehicle (limited proteolysis) (log2 ratio); higher = more trypsin-susceptible (destabilized)
# Settings: ligand concentration: 20 uM; sample: K562 cleared lysate; digestion: 4 min, 22 C (HT-PELSA RT4min, Orbitrap Astral)
# UniProt Q6P5Z2, sequence (Q6P5Z2 whole entry, looked up): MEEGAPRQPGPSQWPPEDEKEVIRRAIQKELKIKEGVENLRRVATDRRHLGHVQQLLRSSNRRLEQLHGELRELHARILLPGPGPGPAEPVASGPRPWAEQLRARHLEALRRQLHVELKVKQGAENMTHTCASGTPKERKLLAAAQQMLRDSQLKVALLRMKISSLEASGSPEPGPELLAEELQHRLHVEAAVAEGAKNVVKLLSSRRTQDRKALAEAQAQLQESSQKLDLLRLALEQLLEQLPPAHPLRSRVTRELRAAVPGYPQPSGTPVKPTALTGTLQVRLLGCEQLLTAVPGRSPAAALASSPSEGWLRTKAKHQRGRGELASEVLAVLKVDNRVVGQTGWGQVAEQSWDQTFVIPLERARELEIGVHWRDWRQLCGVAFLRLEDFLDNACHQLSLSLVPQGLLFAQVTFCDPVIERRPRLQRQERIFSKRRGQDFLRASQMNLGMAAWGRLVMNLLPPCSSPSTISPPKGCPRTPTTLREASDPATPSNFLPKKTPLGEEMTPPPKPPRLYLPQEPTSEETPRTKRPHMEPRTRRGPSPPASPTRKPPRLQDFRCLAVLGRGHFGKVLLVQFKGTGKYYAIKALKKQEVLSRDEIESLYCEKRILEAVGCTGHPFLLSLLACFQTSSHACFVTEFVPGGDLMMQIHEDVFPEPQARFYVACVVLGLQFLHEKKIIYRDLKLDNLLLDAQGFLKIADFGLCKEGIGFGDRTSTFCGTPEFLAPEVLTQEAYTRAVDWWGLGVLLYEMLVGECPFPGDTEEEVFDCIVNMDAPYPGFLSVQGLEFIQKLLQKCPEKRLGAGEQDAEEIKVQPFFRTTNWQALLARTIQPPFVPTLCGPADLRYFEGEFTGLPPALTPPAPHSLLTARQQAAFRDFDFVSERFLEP
# UniProt Q8NEB9, sequence (Q8NEB9 whole entry): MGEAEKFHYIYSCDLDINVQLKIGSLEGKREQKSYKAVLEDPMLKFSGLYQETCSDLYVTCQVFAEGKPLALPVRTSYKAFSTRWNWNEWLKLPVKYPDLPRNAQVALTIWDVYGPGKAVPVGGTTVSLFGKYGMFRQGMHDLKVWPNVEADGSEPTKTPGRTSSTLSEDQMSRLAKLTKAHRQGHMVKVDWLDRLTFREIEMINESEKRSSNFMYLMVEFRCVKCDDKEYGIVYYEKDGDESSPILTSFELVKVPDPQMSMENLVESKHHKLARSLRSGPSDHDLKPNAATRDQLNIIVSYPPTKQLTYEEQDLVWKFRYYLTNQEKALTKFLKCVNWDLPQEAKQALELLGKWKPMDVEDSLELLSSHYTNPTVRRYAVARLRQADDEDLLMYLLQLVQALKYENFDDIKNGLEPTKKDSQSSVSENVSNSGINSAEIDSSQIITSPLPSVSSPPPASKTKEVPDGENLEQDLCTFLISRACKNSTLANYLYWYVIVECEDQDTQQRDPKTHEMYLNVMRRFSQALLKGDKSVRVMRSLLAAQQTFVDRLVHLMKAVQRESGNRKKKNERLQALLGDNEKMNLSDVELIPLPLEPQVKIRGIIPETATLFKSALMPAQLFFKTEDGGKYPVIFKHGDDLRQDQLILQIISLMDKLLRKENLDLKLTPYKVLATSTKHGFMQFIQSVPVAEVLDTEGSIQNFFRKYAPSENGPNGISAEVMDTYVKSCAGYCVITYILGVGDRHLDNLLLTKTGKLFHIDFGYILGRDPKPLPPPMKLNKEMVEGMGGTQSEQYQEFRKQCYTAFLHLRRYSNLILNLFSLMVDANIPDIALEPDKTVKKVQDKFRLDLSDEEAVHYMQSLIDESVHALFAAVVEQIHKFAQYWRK
# UniProt Q9UHD2, sequence (Q9UHD2 whole entry): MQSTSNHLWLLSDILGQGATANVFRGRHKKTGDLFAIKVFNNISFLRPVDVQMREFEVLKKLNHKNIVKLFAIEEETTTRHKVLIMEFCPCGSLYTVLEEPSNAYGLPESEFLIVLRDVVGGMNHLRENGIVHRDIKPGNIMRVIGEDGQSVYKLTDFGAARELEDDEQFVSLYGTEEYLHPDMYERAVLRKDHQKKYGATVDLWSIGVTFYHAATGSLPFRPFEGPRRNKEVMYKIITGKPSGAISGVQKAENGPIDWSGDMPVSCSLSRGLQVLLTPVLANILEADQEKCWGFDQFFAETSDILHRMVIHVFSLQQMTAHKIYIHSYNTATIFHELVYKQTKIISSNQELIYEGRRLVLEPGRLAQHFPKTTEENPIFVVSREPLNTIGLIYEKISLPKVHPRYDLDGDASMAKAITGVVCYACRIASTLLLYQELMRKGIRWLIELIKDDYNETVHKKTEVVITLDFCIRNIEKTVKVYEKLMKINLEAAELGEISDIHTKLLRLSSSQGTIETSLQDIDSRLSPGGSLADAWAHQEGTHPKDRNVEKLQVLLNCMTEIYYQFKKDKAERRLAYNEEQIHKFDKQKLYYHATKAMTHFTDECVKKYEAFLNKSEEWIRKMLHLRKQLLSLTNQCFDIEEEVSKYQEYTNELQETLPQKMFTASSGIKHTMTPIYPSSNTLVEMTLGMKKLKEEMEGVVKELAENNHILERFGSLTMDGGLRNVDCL
# UniProt Q13177, sequence (Q13177 whole entry): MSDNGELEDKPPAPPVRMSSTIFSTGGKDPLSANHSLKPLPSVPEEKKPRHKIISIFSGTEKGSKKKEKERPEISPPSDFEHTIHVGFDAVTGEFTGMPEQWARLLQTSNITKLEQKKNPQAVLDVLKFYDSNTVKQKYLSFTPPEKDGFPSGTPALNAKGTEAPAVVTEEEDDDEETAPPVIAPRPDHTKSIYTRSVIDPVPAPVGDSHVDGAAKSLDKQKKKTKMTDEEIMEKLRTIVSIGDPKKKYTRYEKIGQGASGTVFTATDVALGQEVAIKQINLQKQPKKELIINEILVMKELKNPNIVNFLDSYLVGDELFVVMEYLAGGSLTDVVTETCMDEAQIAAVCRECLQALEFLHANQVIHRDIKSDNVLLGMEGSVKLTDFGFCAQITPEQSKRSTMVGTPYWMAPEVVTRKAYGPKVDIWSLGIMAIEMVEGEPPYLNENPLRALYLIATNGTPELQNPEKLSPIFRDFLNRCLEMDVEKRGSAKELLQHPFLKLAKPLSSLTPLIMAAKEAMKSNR
# UniProt Q14004, sequence (Q14004 whole entry, looked up): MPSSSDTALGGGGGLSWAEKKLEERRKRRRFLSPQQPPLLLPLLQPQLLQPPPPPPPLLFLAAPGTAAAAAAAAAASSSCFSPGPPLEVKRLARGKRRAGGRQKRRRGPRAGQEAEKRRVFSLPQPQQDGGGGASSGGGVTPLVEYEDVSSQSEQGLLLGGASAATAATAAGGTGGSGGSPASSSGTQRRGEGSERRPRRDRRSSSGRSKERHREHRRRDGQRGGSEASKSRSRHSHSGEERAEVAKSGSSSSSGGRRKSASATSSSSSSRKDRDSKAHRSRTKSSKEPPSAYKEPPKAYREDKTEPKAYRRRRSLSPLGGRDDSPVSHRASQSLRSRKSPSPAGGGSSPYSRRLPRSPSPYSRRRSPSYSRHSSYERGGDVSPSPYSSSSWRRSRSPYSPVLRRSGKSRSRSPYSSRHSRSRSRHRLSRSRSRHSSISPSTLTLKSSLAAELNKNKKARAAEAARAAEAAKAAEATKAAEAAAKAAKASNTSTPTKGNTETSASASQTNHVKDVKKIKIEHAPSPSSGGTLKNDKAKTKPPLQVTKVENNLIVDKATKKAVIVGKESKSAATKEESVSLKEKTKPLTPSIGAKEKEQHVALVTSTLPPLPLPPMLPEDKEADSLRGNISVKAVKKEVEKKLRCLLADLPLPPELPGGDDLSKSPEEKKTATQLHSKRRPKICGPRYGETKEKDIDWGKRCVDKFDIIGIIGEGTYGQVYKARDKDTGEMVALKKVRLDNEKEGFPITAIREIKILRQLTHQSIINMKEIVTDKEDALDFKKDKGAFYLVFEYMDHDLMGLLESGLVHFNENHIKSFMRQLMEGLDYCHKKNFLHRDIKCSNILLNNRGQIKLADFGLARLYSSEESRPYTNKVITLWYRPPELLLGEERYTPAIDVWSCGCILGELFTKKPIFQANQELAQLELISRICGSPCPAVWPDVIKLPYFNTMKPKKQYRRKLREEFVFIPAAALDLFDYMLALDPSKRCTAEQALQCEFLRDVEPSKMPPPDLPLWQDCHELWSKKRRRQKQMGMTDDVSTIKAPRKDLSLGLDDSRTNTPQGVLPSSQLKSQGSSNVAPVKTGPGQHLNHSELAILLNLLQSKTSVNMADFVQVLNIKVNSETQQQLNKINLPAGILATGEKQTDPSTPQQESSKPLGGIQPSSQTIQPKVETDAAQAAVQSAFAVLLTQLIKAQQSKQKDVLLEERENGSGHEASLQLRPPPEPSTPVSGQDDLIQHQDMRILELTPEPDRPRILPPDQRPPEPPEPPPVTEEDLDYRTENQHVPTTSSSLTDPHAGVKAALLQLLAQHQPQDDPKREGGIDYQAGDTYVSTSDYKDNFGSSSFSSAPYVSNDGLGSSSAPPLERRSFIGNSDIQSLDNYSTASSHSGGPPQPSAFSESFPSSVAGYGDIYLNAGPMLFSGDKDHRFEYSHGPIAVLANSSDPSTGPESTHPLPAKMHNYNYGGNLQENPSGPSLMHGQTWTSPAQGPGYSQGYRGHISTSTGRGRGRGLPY
# UniProt P15559, sequence (P15559 whole entry): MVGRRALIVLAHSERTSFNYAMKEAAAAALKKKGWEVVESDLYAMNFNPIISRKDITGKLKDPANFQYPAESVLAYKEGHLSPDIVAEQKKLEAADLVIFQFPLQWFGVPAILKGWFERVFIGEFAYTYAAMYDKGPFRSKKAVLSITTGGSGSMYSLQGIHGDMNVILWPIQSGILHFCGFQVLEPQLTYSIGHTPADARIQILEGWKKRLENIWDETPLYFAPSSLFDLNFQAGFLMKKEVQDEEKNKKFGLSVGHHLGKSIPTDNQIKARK
# UniProt P02100, sequence (P02100 whole entry): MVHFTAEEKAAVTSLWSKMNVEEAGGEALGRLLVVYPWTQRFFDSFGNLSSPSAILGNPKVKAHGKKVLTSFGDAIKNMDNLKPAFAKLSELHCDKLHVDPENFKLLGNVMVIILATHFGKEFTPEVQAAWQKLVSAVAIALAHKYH
row,Target,log2 fold change
1,"UniProt Q14004 (peptide sequence: EGFPITAIR, peptide start residue: 765)",-1.01
2,"HBE1 (peptide sequence: MNVEEAGGEALGR, peptide start residue: 19) (UniProt P02100)",0.28
3,"TBK1 (peptide sequence: VIGEDGQSVYK, peptide start residue: 144) (UniProt Q9UHD2)",-1.75
4,"TROAP (peptide sequence: SCLTAIHCFHEAR, peptide start residue: 717) (UniProt Q12815)",1.24
5,"PKN3 (peptide sequence: TTNWQALLAR, peptide start residue: 820) (UniProt Q6P5Z2)",-2.37
6,"PRPF4B (peptide sequence: QHLCLVFEPLSMNLR, peptide start residue: 761) (UniProt Q13523)",-0.779
7,"UniProt O00567 (peptide sequence: LIAHAGSLTNLAK, peptide start residue: 308)",0.316
8,"PAK2 (peptide sequence: MTDEEIMEK, peptide start residue: 227) (UniProt Q13177)",-2.15
9,"UniProt Q8NEB9 (peptide sequence: SALMPAQLFFK, peptide start residue: 614)",-0.384
10,"NQO1 (peptide sequence: SIPTDNQIK, peptide start residue: 263) (UniProt P15559)",0.728
11,"UniProt P61962 (peptide sequence: LMWIPDTK, peptide start residue: 74)",0.374
